Assay results reported in PubChem BioAssay AID1511 (Johns Hopkins Ion Channel Center, 2009).
Among all 310,000 compounds or so, about 1,600 (0.52%) were called active.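 Rule for the calls: active = activation above the mean of controls blocked by dofetilide plus 5 SD; inactive = the rest.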 The full list was thinned out, with actives kept by preference.

Each compound was assayed against Voltage-gated inwardly rectifying potassium channel KCNH2 (Homo sapiens) (UniProt Q12809) (assay: compounds relieving dofetilide block of hERG – cell-based, CHO-hERG, FluxOR thallium flux, dofetilide IC70, primary screen (AID 1511;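 note: thallium influx through hERG after potassium depolarization seen as dye fluorescence rise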)). Conditions: dofetilide IC70 present, at 10 µM, hits give high values.
Sequence of Voltage-gated inwardly rectifying potassium channel KCNH2 (Homo sapiens) (Q12809 whole entry, looked up): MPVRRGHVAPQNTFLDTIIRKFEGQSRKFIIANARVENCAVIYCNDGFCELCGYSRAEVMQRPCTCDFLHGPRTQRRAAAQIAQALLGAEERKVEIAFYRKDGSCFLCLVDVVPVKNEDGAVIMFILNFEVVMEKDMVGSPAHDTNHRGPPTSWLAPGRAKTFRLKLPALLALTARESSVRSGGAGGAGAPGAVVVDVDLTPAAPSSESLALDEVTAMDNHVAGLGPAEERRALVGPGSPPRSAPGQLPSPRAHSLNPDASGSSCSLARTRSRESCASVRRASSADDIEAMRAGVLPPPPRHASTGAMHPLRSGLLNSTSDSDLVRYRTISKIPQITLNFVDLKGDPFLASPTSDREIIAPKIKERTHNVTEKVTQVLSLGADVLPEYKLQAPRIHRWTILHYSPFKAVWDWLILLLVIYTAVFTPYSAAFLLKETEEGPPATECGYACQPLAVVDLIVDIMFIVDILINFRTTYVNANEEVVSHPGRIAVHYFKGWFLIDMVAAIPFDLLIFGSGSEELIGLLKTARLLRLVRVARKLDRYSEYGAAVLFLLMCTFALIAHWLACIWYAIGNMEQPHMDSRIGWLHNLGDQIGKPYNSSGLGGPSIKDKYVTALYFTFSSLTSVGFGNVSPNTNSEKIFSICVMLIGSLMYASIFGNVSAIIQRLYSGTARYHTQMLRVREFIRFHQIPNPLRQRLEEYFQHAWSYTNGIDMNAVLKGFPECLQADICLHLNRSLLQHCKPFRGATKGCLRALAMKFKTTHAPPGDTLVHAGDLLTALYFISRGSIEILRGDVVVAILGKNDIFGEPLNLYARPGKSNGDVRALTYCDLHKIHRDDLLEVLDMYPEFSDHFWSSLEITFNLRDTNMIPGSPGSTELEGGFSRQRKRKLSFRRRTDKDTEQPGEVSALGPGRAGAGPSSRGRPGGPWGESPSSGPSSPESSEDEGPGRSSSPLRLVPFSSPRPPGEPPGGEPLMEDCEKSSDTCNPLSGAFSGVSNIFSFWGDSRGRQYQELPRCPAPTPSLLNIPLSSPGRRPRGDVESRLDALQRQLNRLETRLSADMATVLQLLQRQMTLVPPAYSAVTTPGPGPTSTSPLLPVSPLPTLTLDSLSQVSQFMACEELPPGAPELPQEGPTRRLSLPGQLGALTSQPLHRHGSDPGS

Row | Structure (SMILES) | activation (rescue from dofetilide block), less the hit threshold
1 | CC(=O)N1CCc2cc(Br)cc(S(=O)(=O)CCC(=O)Nc3c(C)n(C)n(-c4ccccc4)c3=O)c21 | -18% (inactive)
2 | CC1(C)Cc2cccc(OCC(N)=O)c2O1 | -3.71% (inactive)
3 | O=C(NCC1CC1)c1onc(CSc2ccccc2)c1C(=O)NCC1CC1 | -9.81% (inactive)
4 | O=P(O)(CP(=O)(c1ccccc1)c1ccccc1)c1ccccc1O | 6.37% (active)
5 | N#Cc1c(N)nc2c(c1N)CC(C(F)(F)F)O2 (stereo not given) | -1.93% (inactive)
6 | CCSc1ccccc1C(=O)NCc1ccc(OC)cc1 | 0.47% (inactive)
7 | FC(F)(F)c1ccnc(Oc2ccc(C3=NCCS3)cc2)c1 | -5.42% (inactive)
8 | CCC(C(=O)NC1CCCC1)N(C(=O)Cn1nnc(-c2ccc(C)o2)n1)c1ccc(OC)c(OC)c1 (stereo not given) | -1.5% (inactive)
9 | COC(=O)C(C)N=Cc1ccccc1 (stereo not given) | -14% (inactive)
10 | CCOC(=O)C(=CNc1cccc(C)n1)C(=O)OCC | 5.91% (active)
11 | COc1ccccc1N1CCN(c2ccc([N+](=O)[O-])nc2)CC1 | -22% (inactive)
12 | Cc1ccc2nc(-c3ccncc3)cc(C(=O)Nc3ccc4c(c3)OCCO4)c2c1 | 6.28% (active)
13 | COc1ccc(S(=O)(=O)NCC(c2ccco2)N2CCOCC2)cc1 (stereo not given) | -10.9% (inactive)
14 | Clc1cccc(N=C2NN=C(c3ccc4c(c3)OCCO4)CS2)c1 | -12.5% (inactive)
15 | Nc1nnnn1/N=C/c1cccc(Br)c1 | -0.31% (inactive)
16 | CN(c1ccccc1)S(=O)(=O)c1ccc(Cl)c(C(=O)OCC(=O)N2CCOCC2)c1 | 4.51% (inactive)
17 | CCc1cc2c(=O)c(-c3ccon3)c(N)oc2cc1OC | 5.25% (active)
18 | Oc1ccc2ccccc2c1N=Nc1nccs1 | 29.7% (active)
19 | Cc1nc(-c2ccc(Cl)cc2)sc1C(=O)NN | -10.7% (inactive)
20 | CC(=O)Nc1ccc(NC(=O)CSc2nnnn2C2CCCCC2)cc1 | -7.91% (inactive)

Row | Structure (SMILES) | activation (rescue from dofetilide block), less the hit threshold
21 | O=C1CCCc2c1nc(-c1cccc(Cl)c1)n2O | -10.5% (inactive)
22 | COc1ccc(C2(O)C(=O)Nc3ccccc32)cc1 (stereo not given) | 4.63% (active)
23 | CCN(CC)CCCNC(=O)c1c(O)c2cc(F)cc3c2n(c1=O)C(C)CC3 (stereo not given) | -2.1% (inactive)
24 | CCOC(=O)c1c(NC(=S)NC)sc2c1CCCC2 | 28.9% (active)
25 | CC(C)C(=O)Nc1nnc(Sc2ccc(N(C)C)cc2)s1 | -6.31% (inactive)
26 | Cc1ccc(NS(=O)(=O)c2ccc(C)c(NC(=O)COc3ccc4ccccc4c3)c2)c(C)c1 | -12.4% (inactive)
27 | CCN1CCN(c2nc(Nc3cccc(F)c3)nc(N)c2[N+](=O)[O-])CC1 | 1.19% (inactive)
28 | CCCCn1c(N)c(N(CCOC)C(=O)c2sc3ccccc3c2Cl)c(=O)[nH]c1=O | -2.36% (inactive)
29 | Cc1ccc2c(c1)N(S(=O)(=O)c1cc(-c3cc(C)no3)ccc1C)CCO2 | -7.78% (inactive)
30 | O=C(N/N=C/c1cccnc1)c1cc2ccccc2cc1O | -0.07% (inactive)
31 | Cc1ccc(NNC(=O)c2c(F)cccc2Cl)cc1Cl | -7.77% (inactive)
32 | Oc1c(Cl)cc(Cl)cc1/C=N/c1ncn[nH]1 | 15.4% (active)
33 | COc1ccc(-c2cc(C(=O)N(C)Cc3ccccc3)c3ccccc3n2)cc1 | -21.9% (inactive)
34 | CC(C)C(=O)Nc1ccc(C(=O)NNC(=O)c2cccs2)cc1 | -4.59% (inactive)
35 | CCO[C@H]1OC(C(=O)O)=C[C@@H](C2CCCCC2)[C@@H]1CCCO | -4.25% (inactive)
36 | CCCNC(=O)COc1coc(CN2CCN(Cc3ccccc3)CC2)cc1=O | -2.43% (inactive)
37 | O=C(Cn1cnc2ccccc2c1=O)Nc1cccc(S(=O)(=O)N2CCCCC2)c1 | -13.8% (inactive)
38 | COC(=O)c1sc(NC(=O)c2csc3c2CCCC3)nc1C | -6.43% (inactive)
39 | O=Cc1c(NCCc2cccc(F)c2)c2ccccc2[nH]c1=O | -6.93% (inactive)
40 | COc1ccc(C23NCCN2C(=O)c2ccccc23)cc1 (stereo not given) | -7.58% (inactive)

Row | Structure (SMILES) | activation (rescue from dofetilide block), less the hit threshold
41 | CCOC(=O)CSC1=N/C(=C/c2ccc(-n3cncn3)cc2)C(=O)N1C(C)=O | -12% (inactive)
42 | Cc1cccc(NC(=O)NC(=S)NC(=O)c2ccccc2)c1 | -0.76% (inactive)
43 | O=P(O)(CP(=O)(c1ccccc1)c1ccccc1)c1ccccc1 | -3.04% (inactive)
44 | CCOc1cc(/C=N/Nc2cc(C)nc3ccc(C)cc23)ccc1O | -14.3% (inactive)
45 | Cc1cccc(S(=O)(=O)N2CN(CC3CCCO3)c3nc4ccccc4nc32)c1 (stereo not given) | -10.3% (inactive)
46 | Cc1ccc(NC(=O)CCC(=O)c2ccc(Br)cc2)cc1 | 1.34% (inactive)
47 | COc1ccc(CNC(=O)[C@@H]2CC=C[C@@H]3CCN(C4CC4)C(=O)[C@@H]32)cc1 | -7.13% (inactive)
48 | O=C(/C=C/c1ccco1)NC(=S)Nc1ccccc1Br | 0.92% (inactive)
49 | Cc1cc(Br)ccc1NC(=S)NC1CCCC1 | -9.68% (inactive)
50 | Cc1ccc(/C=N/NC(=O)c2cc3ccccc3cc2O)o1 | 41.5% (active)
51 | Cc1cc(C)cc(NC(=O)NC2CCCCCCC2)c1 | -9% (inactive)
52 | CCOC(=O)c1cc(-c2ccc(Cl)s2)nc2c1c(C)nn2C | -9.55% (inactive)
53 | Oc1ccc(N=Nc2nccs2)c(O)c1 | -0.07% (inactive)
54 | CCOC(=O)C1=C(C)Nc2sc(C(=O)c3ccc(Br)cc3)c(N)c2C1c1ccc(C(=O)OC)cc1 (stereo not given) | -8.23% (inactive)
55 | O=C(COC(=O)c1cnc(Cl)c(Cl)c1)NCc1ccco1 | 40.4% (active)
56 | CCCN(CCC)S(=O)(=O)c1ccc(C(=O)NNC(=O)c2cc(OC)c(OC)c(OC)c2)cc1 | -5.35% (inactive)
57 | CCCCCN1CC(O)=C(c2nc(-c3ccc(Cl)cc3)cs2)C1=N | -8.57% (inactive)
58 | CCc1nc2sc3c(Cl)ncnc3c2c2c1CCCC2 | -13.4% (inactive)
59 | COc1ccc(/C=C2\SC(=N)N(c3ccc(F)cc3)C2=O)cc1 | -2.33% (inactive)
60 | CCCNCc1cc(OCC)c(OCC(=O)Nc2ccccc2)cc1Br | -25.3% (inactive)
